A selection: hits, their analogues and other compounds. The true share with any hit is near 1.2%.
MEX-5 binding – C. elegans MEX-5 TCR-2 RNA binding activity; activity score (negative = inhibition of binding), % at 10 µM; MEX-5/FITC-TCR2 RNA binding, fluorescence polarization; active compounds read low; AID 1832; 300,000 tested, 0.38% active;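 active = inhibition past about -25% in most replicates, and total fluorescence under double the plate's negative control median, limit read from the data; inconclusive = replicates evenly split on the limit, or fluorescence at least double controls; inactive = too little inhibition in most replicates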;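 also: 0% = DMSO and -100% = 5 µM competing unlabeled TCR2 RNA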
GLD-1 RNA inh – GLD-1-TGE RNA interaction inhibition (C. elegans); Q17339; purified GLD-1 + fluorescein TGE RNA, fluorescence polarization; inhibition, % at 5.96 µM; 320,000 tested, 0.44% active; AID 2280;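 active = percent inhibition above a per-plate cutoff, the plate mean of test compounds plus 3 SD, cut at about 30% in these data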;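 also: 0% = DMSO wells with GLD-1 and probe and 100% = wells lacking GLD-1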
C-LANA FP – inhibitors of KSHV LANA C-terminal domain DNA binding; MBP-C-LANA/FAM-LBS DNA binding, fluorescence polarization; inhibition, % at 9 µM; 340,000 tested, 0.078% active;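 active = highest replicate inhibition at or above 60% at 9 µM, even if other replicates fall short; inactive = all replicates below 60% inhibition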;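 also: 0% = neutral control wells and 100% = 4 µM acridine orange control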
Keap1 Nrf2 FP – Keap1-Nrf2 (human) interaction inhibition | 340,000 tested, 0.15% active | Q14145 | Keap1 Kelch-Nrf2 peptide fluorescence polarization, 1536-well | inhibition, % at 9.4 µM; in the data active = inhibition above about 12%; inconclusive = no clear call, values can overlap the other calls; inactive = below about 7.3%;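 also: human Keap1 Kelch domain with fluorescein labeled Nrf2 9mer peptide probe; 0% = neutral control wells and 100% = peptide positive control; higher means more block of Keap1 binding to Nrf2 peptide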
E coli Lon inh – inhibits E. coli Lon protease; purified E. coli Lon protease, fluorescence polarization; P0A9M0; inhibition, % at 7.94 µM; 360,000 tested, 0.42% active; in the data active = inhibition above about 13%, passing the limit was not always enough;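 also: 0% = enzyme with probe and DMSO and 100% = no enzyme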
Bcl-xL primary – blocks human Bcl-xL binding to Bim BH3 peptide | Q07817 | GST-Bcl-xL / FITC-Bim BH3 peptide fluorescence polarization | inhibition, % at 10.9 µM | 320,000 tested, 0.7% active;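 active = inhibition above the mean of all tested compounds plus 3 SD, cutoff set per campaign, cut at about 30% in these data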;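 also: 0% = DMSO wells and 100% = unlabeled Bim-BH3 peptide competitor; inhibitors lower millipolarization by displacing the labeled peptide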
Target sequence (Q07817 whole entry, looked up): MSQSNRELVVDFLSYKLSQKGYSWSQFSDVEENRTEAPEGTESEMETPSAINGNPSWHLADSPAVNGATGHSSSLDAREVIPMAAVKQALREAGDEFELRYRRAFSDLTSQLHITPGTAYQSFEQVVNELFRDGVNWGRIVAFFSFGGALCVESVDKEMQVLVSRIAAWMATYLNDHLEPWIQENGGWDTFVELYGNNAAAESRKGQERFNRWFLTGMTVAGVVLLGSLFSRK
An asterisk follows results filed as active; ? = inconclusive; / = no result given; + = active, no number.

SMILES	MEX-5 binding	GLD-1 RNA inh	C-LANA FP	Keap1 Nrf2 FP	E coli Lon inh	Bcl-xL primary
Cc1cccc(NC(=O)c2ncn3c2C(=O)NC[C@H]3C)c1	/	/	/	/	-3	/
Nc1c2ccccc2nc2ccccc12	1	5	-5	-5	-1	3
N#Cc1ccc(NC(=O)COC(=O)CCc2nc3ccccc3c(=O)[nH]2)cc1	0	4	0	-7	4	-3
Cc1ccccc1-c1cccc([C@@H]2C[C@H]3[C@H](CON3C)CN2Cc2ccccc2)c1	/	/	0	-5	7	/
Cc1ccc(S(=O)(=O)N(C)C)cc1NC(=O)COC(=O)c1ccc2ccccc2n1	/	-40	-2	-2	-17	17
Nc1ccc(C(=O)Nc2ccc3c(O)cc(S(=O)(=O)O)cc3c2)cc1	/	/	116*	-15	-13	/
O=c1c(O)c(-c2cccs2)oc2ccc(Cl)cc12	-5	57*	0	0	-70	46*
N=c1c(S(=O)(=O)c2ccccc2)cc2c(=O)n3ccccc3nc2n1Cc1cccnc1	-42*	-4	8	2	1	7
COc1ccc(C2C(C(=O)c3ccco3)=C(O)C(=O)N2CC2CCCO2)cc1OC (stereo not given)	-1	7	-1	-4	-3	6
COc1ccccc1OCC(=O)NNC(=O)Nc1ccc(Cl)cc1	0	0	-1	-2	-5	-3
CCN(CC)C(=O)Cn1c(=O)c2ccccc2n2c(=S)sc(-c3cccc(C)c3)c12	-67*	-6	1	-2	-5	-3
Nc1ccc(C(=O)N/N=C/c2sc(N3CCOCC3)nc2-c2ccccc2)cc1	1	8	-1	0	-7	6
Cc1ccc2[nH]c3c(c2c1)CN(C(=O)CN1CCCc2ccccc21)CC3	-1	-8	0	-2	-18	33*
O=C(OCC(=O)N1CCN(C(=O)c2ccco2)CC1)c1cc(-c2ccco2)nc2ccccc12	1	12	1	-3	7	31*
O=C(NCc1ccccc1)/C(=C\c1cccc([N+](=O)[O-])c1)NC(=O)c1ccco1	/	/	/	/	-2	/
Cc1ccc(S(=O)(=O)c2c(N)n(Cc3ccco3)c3nc4ccccc4nc23)cc1	3	44*	3	-8	6	30
CN(CCO)C(=O)c1c(NC(=O)c2ccccc2)sc2c1CCCC2	2	5	1	-4	-2	-2
Cc1cc(CC(=O)O)c2oc(-c3ccoc3)cc(=O)c2c1	-11	7	/	/	/	38*
CC1(C)CC[C@]2(C(=O)O)CC[C@]3(C)C(=CC[C@@H]4[C@@]5(C)CC[C@H](O[C@@H]6O[C@H](C(=O)O)[C@@H](O)[C@H](O[C@@H]7OC[C@H](O)[C@H](O)[C@H]7O)[C@H]6O)C(C)(C)[C@@H]5CC[C@]43C)[C@@H]2C1	/	6	-1	4	3	/
CCCCNC(=O)C1(C)CCN1C(=O)c1cc(-c2ccccc2)cs1 (stereo not given)	/	/	/	/	-4	/
COC(=O)CCC(=O)OC1(C)C(=O)C2=CN(C3CCCC3)C(c3ccc(OC)cc3)=CC2=C(Br)C1=O (stereo not given)	-1	22	4	5	0	34*
NC(=O)c1snnc1-c1ccccc1	-29*	1	1	-2	2	6
COc1ccc(OC)c2c1C(=O)C(Cl)=C(Cl)C2=O	-2	18	2	-2	7	39*
CCOc1ccc(C(=O)NCC(=O)OCc2nnc(-c3ccccc3)o2)cc1OCC	/	-1	-2	-7	5	2
COc1ccc(-n2c(O)c(/C=N/NS(=O)(=O)c3ccc(C)cc3)c3ccccc3c2=O)cc1OC	5	-74	-12	-133	-498	48*
SMILES	MEX-5 binding	GLD-1 RNA inh	C-LANA FP	Keap1 Nrf2 FP	E coli Lon inh	Bcl-xL primary
CCOC(=O)CN(C(=O)CSc1nnc(CNc2ccc(F)cc2)n1C)c1ccccc1	1	45*	-1	0	-6	-2
COc1cccc(NC(=O)CSc2nnnn2C2CCCCC2)c1	-2	/	-1	-6	-3	/
Cc1ccc(C)c(C2C(=O)c3ccccc3C2=O)c1	-2	5	1	-3	7	4
O=C1CSC(=S)N1/N=C/c1cc(Br)ccc1O	-5	-3	/	/	/	14
COc1cc2c(cc1OC)C(c1ccc(Br)cc1)NCC2 (stereo not given)	/	1	/	/	2	1
O=C(NC(=S)Nc1cccc(S(=O)(=O)NC2=NCCC2)c1)c1cc(-c2ccco2)nc2ccccc12	1	21	7	-2	4	44*
Cc1cccc(S(=O)(=O)c2c(N)n(Cc3ccco3)c3nc4ccccc4nc23)c1	0	69*	1	-8	-46	37*
CCN(CC)c1ccc(N=Nc2ncn[nH]2)cc1	-52*	-33	-4	-17	-12	-15
COc1ccccc1-n1nnnc1SCC(=O)Nc1ccc(C)c(N)c1	1	93*	-1	2	-7	141*
Cc1nc2ccccc2c2c(N)c3ccccc3n12	2	26	1	8	4	35*
CCOC(=O)c1c(-c2ccccc2)c(C(C)=O)c(=O)n(C)c1C	2	6	-1	1	-1	1
CN1/C(=C\C=O)C(C)(C)c2ccccc21	4	4	0	-2	-2	9
CCOc1ccc(OCCC(=O)N(CC)CC(=O)Nc2ccccc2OC)cc1	/	/	0	-5	4	/
O=C1c2ccccc2NC(c2cn[nH]c2-c2ccccc2)N1O (stereo not given)	0	6	-1	4	-16	5
CCN1/C(=C/c2ccc3cc(C)ccc3[n+]2CC)Sc2ccccc21	?	57*	-74	-37	-178	-40
O=C(NCC(c1cccnc1)N1CCN(c2ccc(F)cc2)CC1)c1ccco1 (stereo not given)	-1	5	0	-2	2	151*
CN(Cc1cccc(Cl)c1Cl)C(=O)CCNC(=O)c1ccco1	/	2	-4	-5	-10	/
COc1cc2c3nnc(-c4ccc(F)cc4)c-3cn(Cc3ccc(F)cc3)c2cc1OC	?	-11	24	8	-24	72*
NS(=O)(=O)c1ccc(NC(=S)NNC(=O)CCC(=O)Nc2ccccc2Cl)cc1	-31*	-1	-1	-5	-4	0
Cc1nc(C)n(CCNC(=O)c2ccco2)n1	0	/	2	-2	-4	/

Screens as filed in PubChem.
